Source: PubChem BioAssay AID492993 (Johns Hopkins Ion Channel Center, 2010)
Among all 4,900 compounds or so, about 200 (4.1%) were called active.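 Rule for the calls: active = thallium signal drop more than 5 SD beyond the mean of the no-compound control wells, seen in both duplicate plates; inactive = the rest.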 These entries were drawn from the full list.

Each compound was assayed against Inward rectifier potassium channel 2 (Mus musculus) (UniProt P35561) (assay: off-target Kir2.1 potassium flux block – cell-based, HEK293, thallium flux, selectivity assay for KCNK9 modulator project, confirmation (AID 492993;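 for inhibition: signal is fluorescence rise after thallium addition divided by baseline fluorescence; plate controls were assay buffer only for no effect and full block by chlorpromazine control for full effect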)). Details: Kir2.1 cells, FluxOR thallium flux fluorescence, at 10 µM; hits give high values.
Sequence of Inward rectifier potassium channel 2 (Mus musculus) (P35561 whole entry, looked up): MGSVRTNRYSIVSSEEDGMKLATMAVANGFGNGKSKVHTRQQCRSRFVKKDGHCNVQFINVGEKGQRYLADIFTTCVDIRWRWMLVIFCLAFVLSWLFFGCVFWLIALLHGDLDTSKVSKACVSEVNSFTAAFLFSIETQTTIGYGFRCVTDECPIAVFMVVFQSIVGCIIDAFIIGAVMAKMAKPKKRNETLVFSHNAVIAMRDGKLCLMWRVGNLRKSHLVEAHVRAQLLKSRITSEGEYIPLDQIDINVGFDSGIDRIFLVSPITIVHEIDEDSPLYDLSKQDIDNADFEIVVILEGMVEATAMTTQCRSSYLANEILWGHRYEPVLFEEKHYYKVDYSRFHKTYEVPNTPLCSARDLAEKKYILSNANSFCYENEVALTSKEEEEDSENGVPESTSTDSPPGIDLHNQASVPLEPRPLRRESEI

Structure (SMILES)	inhibition
O=C(COC(=O)c1c2c(nc3ccccc13)CCCC2)c1ccc(Br)s1	inactive
CC(C)(C)C1CCC(C(=O)NCC(c2cccs2)N2CCOCC2)CC1 (centres undefined)	inactive
O=S(=O)(c1ccc(F)cc1)N1CCN(Cc2ccccc2C(F)(F)F)CC1	inactive
COCCN(C(=S)Nc1cccc(Cl)c1C)C(C)c1ccco1 (centres undefined)	inactive
O=C(CSCc1ccc(Br)cc1)Nc1ccc(S(=O)(=O)N2CCCCCC2)cc1	inactive
Cc1ccc(OCc2cc(C(=O)N(C)CCc3ccccc3)no2)cc1C	inactive
CCN(CC)S(=O)(=O)c1ccc(N(C)Cc2ccc(C(F)(F)F)cc2)nc1	inactive
O=C(Nc1ccc(Oc2ccccc2)cc1)c1ccco1	inactive
O=C(COC(=O)c1ccccc1)Nc1ccccc1Sc1ccccc1	inactive
CC1=C/C(=N\OS(=O)(=O)c2ccccc2)C=CC1=O	inactive
CCOC(=O)[C@@H]1[C@H]2COc3ccc(Br)cc3[C@H]2N2C(=O)N(c3ccc(Cl)cc3)C(=O)[C@@]12C	inactive
O=C(OCC(=O)N(CCc1ccccc1)Cc1ccccc1)c1ccccc1[N+](=O)[O-]	inactive
Fc1cccc(Cl)c1CSc1ccc(-c2ccco2)nn1	inactive
Fc1ccc(Cn2nnnc2C(c2cccs2)N2CCCCCC2)cc1 (centres undefined)	inactive
Cc1ccccc1CSCCNC(=O)c1ccc(N(C)S(=O)(=O)c2ccccc2)cc1	inactive
CCOc1ccccc1NC(=O)C12CC3CC(C1)CC(c1ccc(C)cc1)(C3)C2	inactive
CCOc1ccccc1NC(=O)C1CCCN(S(=O)(=O)c2ccccc2)C1 (centres undefined)	inactive
CC(C)CC(COCc1ccc(Cl)cc1)N1CCN(C(=O)c2ccc(C(F)(F)F)cc2)CCC1=O (centres undefined)	inactive
CCOC(=O)c1c(NC(=O)CCCN2CCOCC2)sc2c1CC(C)(C)OC2	inactive
CCOc1cccc(OCCCOc2cccc3cccnc23)c1	inactive
CCc1ccccc1NC(=O)/C(=C/c1ccccc1)c1ccccc1	inactive
CCCCn1ccnc1C(=O)c1cccc(S(=O)(=O)N2c3ccccc3CC2C)c1 (centres undefined)	inactive

Structure (SMILES)	inhibition
COc1cccc(-c2cc3nc4c(c(N5CCC6(CC5)OCCO6)n3n2)CCCC4)c1	inactive
Cc1cc(Oc2ccc(Cl)cc2)nc(SCC(=O)c2ccccc2)n1	inactive
COc1cccc(NC(=S)N(CCc2c(C)[nH]c3ccccc23)Cc2ccco2)c1	inactive
Cc1ccc(CN2CCN(/N=C/c3ccco3)CC2)c(C)c1	inactive
Cc1cccc(N(C)C(=O)CN2C(=O)COc3ccc(S(=O)(=O)N4CCCCCC4)cc32)c1	inactive
CCC1=NN(C(=O)Cc2ccc([N+](=O)[O-])cc2)C(O)(c2ccc(Br)cc2)C1 (centres undefined)	inactive
Cc1ccc(SCC(=O)c2cc(C)c(OC(=S)N(C)C)c(C)c2)cc1	inactive
CCCCN(CC)C(=O)C1CCCN(S(=O)(=O)c2cccc3nsnc23)C1 (centres undefined)	inactive
CCOC(=O)C1(CCOc2ccccc2)CCN(Cc2cc(OC)c(O)cc2Cl)CC1	inactive
CC(C)C(=O)Nc1cccc(NC(=S)NC(=O)C(c2ccccc2)c2ccccc2)c1	inactive
COc1ccc(OC)c(C(=O)c2coc3ccc(OC)cc23)c1	inactive
Cc1ccc(C(=O)/C=C/c2c(C)nn(-c3ccccc3)c2Cl)cc1	inactive
CCCCCC(O)c1cccc(OCc2ccc3ccccc3n2)c1 (centres undefined)	70.5% (active)
Cc1ccc(S(=O)(=O)N2CCN(C(=O)COC(=O)c3c(C)cc(C)cc3C)CC2)c(C)c1	inactive
CC1CCN(C(=O)c2ccc(CSc3ccc(Cl)cc3)cc2)CC1	inactive
CCCSc1nc(NCc2ccco2)c2c3c(sc2n1)COC(C)(CC)C3 (centres undefined)	inactive
CC1=CC(C)(C)N(C(=O)CSc2nnc(-c3ccccc3)o2)c2ccc(C)cc21	inactive
Cc1ccc(-c2csc(NCCc3nc4cc(Cl)c(Cl)cc4n3CCOCCO)n2)cc1	inactive
Cc1ccnc(N2CCN(C(=O)CSc3nc4ccccc4nc3N3CCCCC3)CC2)c1	inactive
COc1cccc2sc(NNC(=O)c3nc4ccccc4s3)nc12	inactive
CCC/C=C(\CCC)C(NC(=O)Cc1ccccc1)c1ccc(C(=O)OC)cc1 (centres undefined)	inactive
COc1cc(C(CCN2CCN(c3ccccc3)CC2)c2c(OC)cc(OC)c3ccc(=O)oc23)cc(OC)c1OC (centres undefined)	inactive

Structure (SMILES)	inhibition
Cc1ccc(C2=Nc3c(ccc4ccccc34)C(c3ccncc3)=NN2)cc1	inactive
Cc1ccc(C)c(NC(=S)NNC(=S)Nc2ccc(C(C)C)cc2)c1	inactive
O=C(Cc1ccccc1)n1nc(-c2ccccc2)nc1NCc1ccco1	inactive
Clc1ccc(COn2c(-c3ccc(Cl)cc3Cl)nc3ncccc32)cc1	inactive
COc1cccc(COC(=O)C2CCN(S(=O)(=O)c3ccc(Cl)cc3)CC2)c1OC	inactive
CCOc1ccc(OCc2ccc(C(=O)Nc3cccc(C)n3)o2)cc1	inactive
CCCN1C(=O)C(Cc2nc3ccccc3c(=O)n2-c2ccccc2)c2cc(C)ccc21 (centres undefined)	inactive
CCOC(=O)CSc1nc2c(sc(=S)n2CCc2ccccc2)c(=O)n1Cc1ccco1	inactive
O=C1c2ccccc2S(=O)(=O)N1CC(O)Cn1c2ccccc2c2ccccc21 (centres undefined)	inactive
CN(C)S(=O)(=O)N1CCC(Oc2cccc(C(=O)NCCCC3CCCC3)c2)CC1	inactive
Cc1cccc2cc(CN(Cc3nnnn3Cc3ccccc3)C3CCCC3)c(=O)[nH]c12	inactive
O=[N+]([O-])/C=C/c1ccc2c(ccn2Cc2ccccc2)c1	41.5% (active)
CCCC1=Nc2cc(C(=O)NCc3ccco3)ccc2Sc2ccccc21	inactive
O=C(NCc1ccco1)c1ccc(NS(=O)(=O)c2cccc([N+](=O)[O-])c2)cc1	inactive
Clc1ccc(Cl)c(Oc2ccc(Oc3nc(Cl)ccc3Cl)cc2)n1	inactive
CCOc1ccc(C(C)C)cc1S(=O)(=O)n1nc(C)cc1C	inactive
O=C(NCc1ccccc1)C1=C[C@@H](C2CCCCC2)C[C@@H](OCc2ccc(CO)cc2)O1	inactive
O=[N+]([O-])c1ccc(N2CCN(CC(O)COc3ccccc3)CC2)cc1 (centres undefined)	inactive
COc1cc(NC(=S)NCCSc2ccc(C)cc2)cc(OC)c1	inactive
C=CCc1cc(S(=O)(=O)c2ccc(O)c(CC=C)c2)ccc1O	inactive
CCN(CC)C(=O)CC1(c2ccccc2OC)CCOC(C(C)C)C1 (centres undefined)	inactive
C=CCN(N=Nc1cccc([N+](=O)[O-])c1)c1cccc([N+](=O)[O-])c1	inactive

Structure (SMILES)	inhibition
COc1cccc(C(=O)NCCSc2ccc(Br)cc2)c1	inactive
Cc1onc(-c2ccc(Cl)cc2)c1-c1ccnn1S(=O)(=O)c1ccc(Cl)cc1	inactive
Brc1ccc(C2CC(c3ccccc3)=Nc3ccccc3N2)cc1 (centres undefined)	inactive
O=C(NNc1ccccc1Cl)C(O)(c1cccc(C(F)(F)F)c1)c1cccc(C(F)(F)F)c1	inactive
COc1cc(Cl)c(S(=O)(=O)N2CCN(Cc3ccc4c(c3)OCO4)CC2)cc1Cl	inactive
CC1(C)CC(N2CCN(C(c3ccccc3)c3ccccc3)CC2)=CC(=[N+]2CCCCC2)C1	65% (active)
Cc1nn(CC(=O)Nc2nc3ccccc3s2)c(C)c1[N+](=O)[O-]	inactive
Cc1cc(C)cc(OCC(=O)Nc2cc(NC(=O)COc3cc(C)cc(C)c3)cc(C(=O)O)c2)c1	inactive
CCCCCn1c(=O)c(C(=O)OCC)c(Cl)c2ccccc21	inactive
C/C(=N\NC(=S)Nc1ccc(C)cc1)c1cc2ccccc2o1	inactive
Cc1cccc(N2CCN(C(=O)c3cccc(S(=O)(=O)N4CCc5ccccc5C4)c3)CC2C)c1 (centres undefined)	inactive
O=C(Nc1ccc2c(c1)CCC2)c1cccc(S(=O)(=O)Nc2ccccc2Cl)c1	inactive
Cc1ncoc1C(=O)N1CCCC(C(=O)c2ccc3c4c(cccc24)CC3)C1 (centres undefined)	inactive
Cc1ccccc1CSc1nnc(CCCCCNC(=O)OC(C)(C)C)o1	inactive
Cc1ccc(Cn2ccc(NC(=O)c3cc(C(C)C)on3)n2)cc1	inactive
O=C(Nc1ccccc1[N+](=O)[O-])C1C(c2ccccc2)=C1c1ccccc1	inactive
CN(C)c1ccc(C(CNC(=O)c2ccc(F)cc2)c2c[nH]c3ccccc23)cc1 (centres undefined)	inactive
CCCOc1ccc2c3c(c(=O)oc2c1OCCC)CCC3	inactive
CN(CCOc1ccccc1)C(=O)c1cc(COc2c(F)cccc2F)on1	inactive
Cc1cccc(NC(=O)CN2CCCN(S(=O)(=O)c3ccc(Br)s3)CC2)c1	inactive
Cc1cc2ccccn2c1C(=O)c1cccc(S(=O)(=O)N2CCOCC2)c1	inactive
Oc1ccc(/C=N/Nc2nc(-c3ccccc3F)nc3ccccc23)c(O)c1	inactive

Structure (SMILES)	inhibition
Cc1ccc(C(=O)c2c(NC(=O)c3ccccc3)sc(C)c2C)cc1	inactive
Cc1cc(C=O)c(C)n1-c1ccc(NC2CCCCC2)c([N+](=O)[O-])c1	inactive
Cc1ccc(C(=O)c2c(NC(=O)c3ccncc3)sc3c2CCCC3)cc1	inactive
O=c1cc(CN2CCN(c3cccc(Cl)c3)CC2)c2cc3c(cc2o1)CCCC3	inactive
O=C(CC(NC(=O)c1ccccc1)c1ccccc1)Nc1ccc(F)c(F)c1 (centres undefined)	inactive
COc1ccc(C2Nc3ccccc3C(=O)N2Cc2ccccc2)cc1Cn1nnc2ccccc21 (centres undefined)	inactive
O=C(Nc1cc(Cl)cc(Cl)c1)C(NCCCO)c1ccccc1 (centres undefined)	inactive
CCOC(=O)N1CCN(C(=O)COc2ccc3oc4c(c3c2)CCCC4)CC1	inactive
N#Cc1nc(Cc2cccc3ccccc23)oc1NCc1ccc2c(c1)OCO2	51% (active)
O=C(Cn1cc(C(=O)c2cccs2)c2ccccc21)NCc1cccs1	inactive
CN(CCC(=O)Nc1cc(S(=O)(=O)N(C)C)ccc1Cl)CC(=O)Nc1ccc(F)cc1	inactive
COc1ccc(C2CC(c3cccs3)=Nc3ccccc3S2)cc1OC (centres undefined)	inactive
Cc1cccc(NC(=O)N(Cc2cc3cc(C)cc(C)c3[nH]c2=O)CC2COCCO2)c1 (centres undefined)	inactive
COC(=O)c1sc(-c2ccc(C(C)(C)C)cc2)cc1NC(=O)/C=C/C(=O)O	inactive
Cc1ccc(NC(=O)c2cc([N+](=O)[O-])ccc2Cl)c(O)c1	inactive
O=C1c2ccccc2C2=Nc3ccccc3SC(c3ccccc3F)C12 (centres undefined)	inactive
CCc1cccc(C)c1N(C(=O)Cn1c(CO)nc2ccccc21)C(C)COC (centres undefined)	inactive
COc1ccc(CCNC(=O)c2ccccc2OCc2ccccc2)cc1	54.5% (active)
COc1ccc2c(c1)C(c1cccs1)=NNC(c1cccnc1)=N2	inactive
O=C(Nc1ccc(S(=O)(=O)N2CCCCC2)cc1)C1CCN(C(=O)c2ccc(F)cc2)CC1	inactive
c1ccc(C(c2ccccc2)N2CCN(Cc3nnnn3C3CCCCC3)CC2)cc1	inactive
